Measured values taken from the supplement of paper PMC8728848.
The full list was thinned out, with the strongest signals kept by preference.

Tests used:
Assay in all cases: glycan array binding signal (z-score within array); higher = stronger binding
Conditions in all cases: glycan notation: IUPAC condensed, linker removed
[1] = target: Gal(b1-6)Gal
In short: (§1)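 Glycan array binding is given as a within-array Z-score, which can be read as non-binding when negative. The arrays, 3228 of them, came from the Consortium for Functional Glycomics database and were retained only where the protein sequence was available. Z-scores were averaged across arrays of the same protein sequence at different concentrations or buffers and across linkers.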

[2] = target: Gal3S(b1-4)GlcNAc
In short: as §1

[3] = target: Gal3S(b1-4)[Fuc(a1-3)]Glc
In short: as §1

[4] = target: GalNAc(a1-3)GalNAc
In short: as §1

[5] = target: GalNAc(b1-3)Gal(a1-4)Gal(b1-4)GlcNAc
In short: as §1

[6] = target: GalNAc(b1-4)GlcNAc
In short: as §1

[7] = target: GlcA(b1-3)GlcNAc
In short: as §1

[8] = target: GlcNAc(b1-3)Gal(b1-4)GlcNAc(b1-2)Man(a1-3)[GlcNAc(b1-3)Gal(b1-4)GlcNAc(b1-2)Man(a1-6)]Man(b1-4)GlcNAc(b1-4)GlcNAc
In short: as §1

[9] = target: GlcNAc(b1-3)Gal(b1-4)GlcNAc(b1-3)Gal(b1-4)GlcNAc(b1-3)Gal(b1-4)GlcNAc(b1-2)Man(a1-3)[GlcNAc(b1-3)Gal(b1-4)GlcNAc(b1-3)Gal(b1-4)GlcNAc(b1-3)Gal(b1-4)GlcNAc(b1-2)Man(a1-6)]Man(b1-4)GlcNAc(b1-4)[Fuc(a1-6)]GlcNAc
In short: as §1

[10] = target: GlcNAc(b1-3)Gal(b1-4)GlcNAc(b1-3)Gal(b1-4)GlcNAc(b1-3)Gal(b1-4)GlcNAc(b1-3)Gal(b1-4)GlcNAc(b1-2)Man(a1-3)[GlcNAc(b1-3)Gal(b1-4)GlcNAc(b1-3)Gal(b1-4)GlcNAc(b1-3)Gal(b1-4)GlcNAc(b1-3)Gal(b1-4)GlcNAc(b1-2)Man(a1-6)]Man(b1-4)GlcNAc(b1-4)GlcNAc
In short: as §1

[11] = target: GlcNAc(b1-3)Gal(b1-4)GlcNAc(b1-3)Gal(b1-4)GlcNAc(b1-3)Gal(b1-4)GlcNAc(b1-3)Gal(b1-4)GlcNAc(b1-2)Man(a1-3)[GlcNAc(b1-3)Gal(b1-4)GlcNAc(b1-3)Gal(b1-4)GlcNAc(b1-3)Gal(b1-4)GlcNAc(b1-3)Gal(b1-4)GlcNAc(b1-2)Man(a1-6)]Man(b1-4)GlcNAc(b1-4)[Fuc(a1-6)]GlcNAc
In short: as §1

[12] = target: GlcNAc(b1-3)Gal(b1-4)GlcNAc(b1-3)Gal(b1-4)GlcNAc(b1-3)Gal(b1-4)GlcNAc(b1-3)Gal(b1-4)GlcNAc(b1-2)[GlcNAc(b1-3)Gal(b1-4)GlcNAc(b1-3)Gal(b1-4)GlcNAc(b1-3)Gal(b1-4)GlcNAc(b1-3)Gal(b1-4)GlcNAc(b1-6)]Man(a1-6)[GlcNAc(b1-3)Gal(b1-4)GlcNAc(b1-3)Gal(b1-4)GlcNAc(b1-3)Gal(b1-4)GlcNAc(b1-3)Gal(b1-4)GlcNAc(b1-2)Man(a1-3)]Man(b1-4)GlcNAc(b1-4)[Fuc(a1-6)]GlcNAc
In short: as §1

[13] = target: GlcNAc(b1-3)Man
In short: as §1

[14] = target: MurNAc(b1-4)GlcNAc
In short: as §1

[15] = target: Neu5Ac(a2-3)Gal(b1-3)GalNAc(b1-4)[Neu5Ac(a2-8)Neu5Ac(a2-3)]Gal(b1-4)Glc
In short: as §1

[16] = target: Neu5Ac(a2-3)Gal(b1-4)GlcNAc(b1-2)Man(a1-3)[Neu5Ac(a2-3)Gal(b1-4)GlcNAc(b1-2)Man(a1-6)]Man(b1-4)GlcNAc(b1-4)GlcNAc
In short: as §1

[17] = target: Neu5Ac(a2-3)Gal(b1-4)GlcNAc(b1-3)Gal(b1-4)GlcNAc(b1-2)Man(a1-3)[Neu5Ac(a2-3)Gal(b1-4)GlcNAc(b1-3)Gal(b1-4)GlcNAc(b1-2)Man(a1-6)]Man(b1-4)GlcNAc(b1-4)GlcNAc
In short: as §1

[18] = target: Neu5Ac(a2-3)Gal(b1-4)GlcNAc(b1-3)Gal(b1-4)GlcNAc(b1-3)Gal(b1-4)GlcNAc(b1-2)Man(a1-3)[Neu5Ac(a2-3)Gal(b1-4)GlcNAc(b1-3)Gal(b1-4)GlcNAc(b1-3)Gal(b1-4)GlcNAc(b1-2)Man(a1-6)]GalNAc
In short: as §1

[19] = target: Neu5Ac(a2-3)Gal(b1-4)GlcNAc(b1-3)Gal(b1-4)GlcNAc(b1-6)[Gal(b1-3)]GalNAc
In short: as §1

[20] = target: Neu5Ac(a2-3)Gal(b1-4)[Fuc(a1-3)]GlcNAc(b1-6)[Gal(b1-3)]GalNAc
In short: as §1

[21] = target: Neu5Ac(a2-6)Gal(b1-4)GlcNAc(b1-2)Man(a1-3)[GlcNAc(b1-2)Man(a1-6)]Man(b1-4)GlcNAc(b1-4)GlcNAc
In short: as §1

[22] = target: Neu5Ac(a2-6)Gal(b1-4)GlcNAc(b1-2)Man(a1-3)[Neu5Ac(a2-3)Gal(b1-4)GlcNAc(b1-2)Man(a1-6)]Man(b1-4)GlcNAc(b1-4)GlcNAc
In short: as §1

[23] = target: Neu5Ac(a2-6)Gal(b1-4)GlcNAc(b1-2)[Neu5Ac(a2-6)Gal(b1-4)GlcNAc(b1-4)]Man(a1-3)[GlcNAc(b1-4)][Neu5Ac(a2-6)Gal(b1-4)GlcNAc(b1-2)[Neu5Ac(a2-6)Gal(b1-4)GlcNAc(b1-6)]Man(a1-6)]Man(b1-4)GlcNAc(b1-4)GlcNAc
In short: as §1

[24] = target: Neu5Ac(a2-6)Gal(b1-4)GlcNAc(b1-3)Gal(b1-4)GlcNAc(b1-3)Gal(b1-4)GlcNAc(b1-2)Man(a1-3)[Neu5Ac(a2-6)Gal(b1-4)GlcNAc(b1-3)Gal(b1-4)GlcNAc(b1-3)Gal(b1-4)GlcNAc(b1-2)Man(a1-6)]GalNAc
In short: as §1

[25] = target: Neu5Ac(a2-6)Gal(b1-4)GlcNAc6S
In short: as §1

[26] = target: Neu5Ac(a2-6)GalNAc(b1-4)GlcNAc6S
In short: as §1

[27] = target: Neu5Gc(a2-8)Neu5Ac(a2-3)Gal(b1-4)GlcNAc
In short: as §1

B1: GST-Gap1 (Streptococcus parasanguinis), A1C3L5 (protein)
chain: MFYFVPSWYNGQRQWYYDTPWWFRVKNRMTFDDSVNQVKMFLQGQEEIGLMILNYQPQLRYFLHKQNIFGIYYWSFFDDIQNITRSYTKIIHLKDLNWPEGCEFLYSPFAVVVRLKGEIFAIVNYAEDGNLHSVSFQKNGKVTKDYIFDDRGFLSSILYYDIDERPLYQDYLNINGVWQVREFLKKENDPTPILMINDFSDQTFSKKYYNGWEELIKERLAIFQNNHVENEDVFVLASDTQHNQLVSSIFKEHRKIYSFFGNRFNLENLGQDRISINDATFLVVDTEKNEELLRKTCENLVFKSIPIVRLSPFDSRLRLGHSQTVKEQIIYFHIDNIELDELYSVIAIILELMTLHLDIELRIVTFRQDFQLDLLKTWIIDFIKTNHFEDLLFKQISEGENEIEDEGEIELSRIAMECFTNENQIIKCLDTARLVIDLGIEPDLYTQIASISAGIPQINRVSSDYVIHQKNGLVISDISKLSSAIEFYFDGLFNWNEALIYAVRKMSDYTSGKILKQWKGMLKKK
[1]
  glycan array binding signal (z-score): 0.538
[2]
  glycan array binding signal (z-score): 0.12
[3]
  glycan array binding signal (z-score): -0.553
[4]
  glycan array binding signal (z-score): -0.202
[5]
  glycan array binding signal (z-score): 0.159
[6]
  glycan array binding signal (z-score): -0.452
[7]
  glycan array binding signal (z-score): 5.69
[8]
  glycan array binding signal (z-score): 0.668
[9]
  glycan array binding signal (z-score): 2.14
[10]
  glycan array binding signal (z-score): 0.361
[11]
  glycan array binding signal (z-score): -0.16
[12]
  glycan array binding signal (z-score): 0.811
[13]
  glycan array binding signal (z-score): -0.28
[14]
  glycan array binding signal (z-score): -0.969
[15]
  glycan array binding signal (z-score): 0.39
[16]
  glycan array binding signal (z-score): -1.31
[17]
  glycan array binding signal (z-score): 2.28
[18]
  glycan array binding signal (z-score): 2.15
[19]
  glycan array binding signal (z-score): -0.747
[20]
  glycan array binding signal (z-score): 1.35
[21]
  glycan array binding signal (z-score): -0.335
[22]
  glycan array binding signal (z-score): 0.84
[23]
  glycan array binding signal (z-score): -0.54
[24]
  glycan array binding signal (z-score): 2.53
[25]
  glycan array binding signal (z-score): 0.323
[26]
  glycan array binding signal (z-score): -0.037
[27]
  glycan array binding signal (z-score): -0.655
